Inconclusive results are not listed. Calls of active or inactive are those of the source. Calls follow the shape of the dose curve; as a rule, active = well fitted cell-killing curve with a large enough effect; inconclusive = small, poorly fitted or top-dose-only effect, or effect the other way; inactive = flat fitted curve, though single readings scatter.
Columns and labels:
Experiment in all cases: Primary qHTS to identify gynecologic anti-cancer compounds using libraries of approved drugs and bioactive compounds (AID 1345084); also: nearly all actives have a fitted effect of over 55% in size
Conditions in all cases: Gynecologic cancer cell panel viability, ATPlite luminescence, 48 h; series mostly up to 57.5 µM
[1] = tested on: OV90
In short: (§1)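 ATP-based viability (ATPlite), 1,000 cells/well, 16 h pre-incubation, 48 h compound at 37 C, 5% CO2, 15 min RT before read.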

[2] = tested on: PA-1
In short: as §1

[3] = tested on: SKOV3
In short: as §1

[4] = tested on: Tov-21-G
In short: as §1

[5] = tested on: Tov112D
In short: as §1
% is scaled to controls: 0 for no effect and ±100 for the full control effect.

C[C@H]1CCN2C[C@]34C[C@@]5(C(=O)Nc6c5ccc5c6OC=CC(C)(C)O5)C(C)(C)C3C[C@]12C(=O)N4C (stereo not given in full)
inactive: Potency [1] | Potency [2] | Potency [3] | Potency [4] | Potency [5]

COc1ccc(-n2c(=O)[nH]c3cc(C(=O)NCc4ccc(Cl)cc4)sc3c2=O)nc1OC
inactive: Potency [1] | Potency [2] | Potency [3] | Potency [4] | Potency [5]

C=C[C@@]1(C)CCC2=C([C@H]1OC(C)=O)[C@H](OC(C)=O)CC1[C@](C)(C(=O)OC)CC[C@H](OC(C)=O)[C@]21C (stereo not given in full)
inactive: Potency [1] | Potency [2] | Potency [3] | Potency [4] | Potency [5]

C[C@@H]1O[C@@H](OC2C(CO)OC(OCC3OC(OC(=O)[C@]45CCC(C)(C)CC4C4=CCC6[C@@]7(C)CC[C@@H](O)[C@](C)(C(=O)O)C7CC[C@@]6(C)[C@]4(C)CC5)C(O)C(O)C3O)C(O)C2O)[C@H](O)[C@H](O)[C@H]1O (stereo not given in full)
inactive: activity change, negative = cytotoxicity [1] 8.36% [at 11.6 µM] | activity change, negative = cytotoxicity [2] 29.2% [at 11.6 µM] | activity change, negative = cytotoxicity [3] 5.25% [at 11.6 µM] | activity change, negative = cytotoxicity [4] 6.16% [at 11.6 µM] | activity change, negative = cytotoxicity [5] 2.63% [at 11.6 µM]

C=CC(C)(CC/C=C(\C)C(=O)OC[C@H]1O[C@@H](OC(C)(C=C)CC/C=C(\C)C(=O)O[C@H]2[C@H](O)[C@@H](O)[C@H](OC(C)(C=C)CC/C=C(\C)C(=O)O)O[C@@H]2CO)[C@H](O)[C@@H](O)[C@@H]1O)O[C@@H]1O[C@H](CO)[C@@H](O)[C@H](O)[C@H]1O (stereo not given in full)
inactive: activity change, negative = cytotoxicity [1] 2.45% [at 11.6 µM] | activity change, negative = cytotoxicity [2] 1.36% [at 11.6 µM] | activity change, negative = cytotoxicity [3] 0.327% [at 11.6 µM] | activity change, negative = cytotoxicity [4] -2.47% [at 11.6 µM] | activity change, negative = cytotoxicity [5] 8.98% [at 11.6 µM]

Reference: PubChem BioAssay (NCATS)
